# This is a sample that favours compounds with a hit; in the whole collection about 11% have one here.
# ALDH1A1 block: inhibitors of human aldehyde dehydrogenase 1A1. P00352. Purified ALDH1A1, NADH fluorescence, propionaldehyde substrate. Potency, µM (doses to about 75.3 µM), for the others: at the highest dose activity, negative = inhibition, most hits filed as inhibitors. hit rate 7.3% among 220,000;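 note: potency is the fitted concentration of half-maximal effect; plate controls were no enzyme wells and a reference inhibitor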
# Target sequence (P00352 whole entry, looked up): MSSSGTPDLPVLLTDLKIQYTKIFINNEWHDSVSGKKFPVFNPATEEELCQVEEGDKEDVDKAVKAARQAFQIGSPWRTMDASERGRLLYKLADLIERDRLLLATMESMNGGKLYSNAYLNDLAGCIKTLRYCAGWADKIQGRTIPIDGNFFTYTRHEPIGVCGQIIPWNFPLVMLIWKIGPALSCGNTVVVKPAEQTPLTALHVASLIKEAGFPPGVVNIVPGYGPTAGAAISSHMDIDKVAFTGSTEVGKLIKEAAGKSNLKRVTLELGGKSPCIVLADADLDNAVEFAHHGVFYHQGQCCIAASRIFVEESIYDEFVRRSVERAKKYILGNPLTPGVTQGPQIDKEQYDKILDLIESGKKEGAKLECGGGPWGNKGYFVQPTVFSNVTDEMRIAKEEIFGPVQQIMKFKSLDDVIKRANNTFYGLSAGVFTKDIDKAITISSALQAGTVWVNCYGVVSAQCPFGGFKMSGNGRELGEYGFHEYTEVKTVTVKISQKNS
# JMJD2E inh: blocks human JMJD2E demethylase activity | B2RXH2 | JMJD2E catalytic domain, FDH-coupled NADH fluorescence (FDH is formaldehyde dehydrogenase) | Potency, µM (doses to about 57.1 µM), without a hit: at the top dose activity change, negative = inhibition, hits mostly inhibitors | hit rate 1.6% among 230,000;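 note: potency is the fitted concentration of half-maximal effect; 0% = wells with enzyme and -100% = buffer wells without enzyme; nearly all actives have a fitted effect of over 50% in size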
# PNC inhibitor: inhibitors of perinucleolar compartment assembly | hit rate 3.1% among 140,000 | activity change (PNC), negative = inhibition, % at 10 µM | PC3M PTB-GFP, PNC prevalence imaging, 16 h; stronger effect = lower value;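 active = readout at or below -70, meaning at least 70% loss of cells showing the perinucleolar compartment, a nuclear body marking cancer cells; inconclusive = readout between -30 and a set limit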;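 note: plate controls were DMSO wells for no effect and camptothecin positive control wells for full effect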
#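 Read-out is percentage of cells bearing a perinucleolar compartment, from automated 20x imaging of fixed, Hoechst-stained PC3M PTB-GFP cells. Cells were seeded 4 h, then exposed 16 h to compound (23 nl of library stock) in duplicate plates.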
# HPGD block: blocks human HPGD enzyme activity; purified HPGD, NADH fluorescence kinetic, PGE2 substrate; hit rate 4.3% among 150,000; P15428; Potency, µM, without a hit: top-dose activity change, negative = inhibition, hits mostly inhibitors; AID 894; note: potency is the fitted concentration of half-maximal effect
#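 20 nM HPGD preincubated 15 min at room temperature with compound in 50 mM Tris-HCl pH 8, 0.01% Tween 20. Started with 1 mM NAD+ and 30 uM prostaglandin E2; NADH fluorescence (360/450 nm) read 5 times over 30-s intervals, last minus first.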
# Starred values were filed as active, the others as inactive; ? = inconclusive; . = no result shown; [ ] = dose if it differs, or a comment. Unless noted, calls come from the whole dose curve; as a rule, active = well fitted inhibition curve with a large enough effect (not every such curve was filed as active); inconclusive = small, poorly fitted or top-dose-only effect, or another doubt; inactive = no such curve, though single readings can be large or run the other way. Unless noted, % is set by controls: 0 for no effect and ±100 for the full control effect.
SMILES,ALDH1A1 block,JMJD2E inh,PNC inhibitor,HPGD block
O=c1c2ccccc2nc(SCc2nc3ccccc3s2)n1Cc1ccco1,-5%,-9%,-85*,-15%
CSc1ccccc1C(=O)NCCSc1ccccc1,-4%,6%,-15,16µM*
Cc1cccc(N2C(=O)CSC23CCCCC3)c1,2%,-11%,.,.
CCNc1c(C(=O)O)ccc2c1C(=O)c1ccccc1C2=O,1%,-2%,-85*,-12%
CC1CN(CC(=O)Nc2cc(S(=O)(=O)N3CCCC3)ccc2Cl)CC(C)O1 (stereo not given),-2%,1%,.,.
Cc1cc(C)nc(SCC(=O)c2ccc(O)cc2O)n1,11%,-2%,-92*,-19%
CCc1ccc(-n2c(C)nc3cc(C(=O)NCc4cccnc4)ccc32)cc1,3%,-12%,.,.
O=C(Oc1cc(Cl)cc(Cl)c1)c1cnc2n(c1=O)CCS2,8%,-15%,.,.
COC(=O)c1ccc(-c2nc3cc(Cl)c(N)cc3s2)cc1,10%,2.5µM*,?,-20%
COc1ccccc1/C=C1\SC(=O)N(CCC(=O)NNC(=O)c2ccccc2Cl)C1=O,?,?,-93*,48%
NNC(=O)c1ccccc1-n1cccc1,?,26%,.,.
O=C(c1ccco1)N1CCn2cccc2C1c1ccccc1 (stereo not given),1.3µM*,?,.,.
CCC(C)(C)n1nnnc1C(c1cc2cc(C)ccc2[nH]c1=O)N1CCCc2ccccc21 (stereo not given),-2%,-8%,11,-5%
O=C(CSc1ccc(-c2ccc3c(c2)OCO3)nn1)Nc1nccs1,16%,0%,.,.
O=c1oc2cc(O)c(Cl)cc2c2ccccc12,-14%,-8%,-6,-30%
CCCCNC(=O)c1ccc(Cc2nc3ccccc3[nH]2)cc1,-3%,.,.,-5%
CCn1c(SCC(=O)N/N=C/c2c[nH]c3ccccc23)nnc1-c1ccc(C(C)(C)C)cc1,-12%,-17%,-27,-7%
NCC1O[C@@H](OC2C(N)CC(N)C(O)C2O[C@@H]2OC(CO)C(O)C2O)C(N)C(O)C1O (stereo not given in full),6%,9%,.,-4%
CC(=O)Nc1ccccc1OCC(=O)N(Cc1ccccc1)C(C)C,-2%,6%,15,-5%
COc1ccc2ccccc2c1C1CC(=O)N2CN(C3CCCCC3)CSC2=C1C#N (stereo not given),28µM*,-9%,-1,18µM*
CCOC(=O)C1=C(c2ccccc2)NC(SCC(=O)Nc2ccccc2C)=C(C#N)C1c1ccco1 (stereo not given),14µM*,178%,?,?
O=c1[nH]c(N2CCCCC2)nc2ncn(Cc3ccccc3)c12,.,1%,.,.
O=C(CN1C(=O)CSc2ccccc21)NC1CCCC1,-10%,0%,?,.
Oc1ccc(CN2CCc3ccccc3C2)c2cccnc12,-3%,?,-6,-5%
O=C(O)CC1(C(=O)O)CCCCC1,1%[13.5 µM],.,.,-13%
SMILES,ALDH1A1 block,JMJD2E inh,PNC inhibitor,HPGD block
COc1ccc2[nH]c3ccccc3c2c1,?,?,17,?
CCN(CC)c1ccc(/C=C(\C#N)C(N)=S)cc1,.,-10%,.,.
CCNc1sc(C(=O)c2cccs2)c(N)c1C#N,8.9µM*,-20%,20,-20%
CC(=O)N1CCN(c2ccc(NCc3ccc(C)s3)cc2)CC1,25µM*,?,?,-15%
CCn1c(C(C#N)/C(=N\S(=O)(=O)c2cccs2)c2ccccc2)nc2ccccc21 (stereo not given),10µM*,15%,10,-7%
CC(C)CN1CCC(CNC(=O)CCc2nnc(Cc3c[nH]c4ccccc34)o2)CC1,-3%,12%,.,.
COc1ccc(NCC(=O)Nc2ccc(Cl)cc2C)c(OC)c1,4.5µM*,?,?,7.9µM*
CCOC(=O)CCC(NC(=O)CCCCCCCC(=O)NC(CCC(=O)OCC)C(=O)OCC)C(=O)OCC (stereo not given),8%,5%,52,-8%
CC(C)n1c(=O)[nH][nH]c1=S,0.79µM*,3.2µM*,.,.
O=c1nc2cccc3c2=c(/c1=C(\O)c1ccccc1)c1ccccc1c3=O,0.63µM*,-12%,.,.
Cc1cc(C)n2nc(SCc3nnc(SCc4ccccc4Cl)s3)nc2n1,8%,-7%,?,28µM*
CCCN(CC1CC1)C(=O)CSc1ncnc2sc(C)c(C)c12,-13%,-9%,-8,28µM*
CC1=CSC2=NC(=O)/C(=C\c3cccn3-c3ccccc3)C(=N)N12,22µM*,4%,63,-18%
CC(=O)NC(=S)Nc1sc2c(c1C(N)=O)CCC(C)C2 (stereo not given),8.9µM*,-1%,.,.
CC(=O)c1cccc(NC(=S)NC(=O)C(C)C)c1,7%,6%,15,-9%
O=C(O)c1cc(O)c2c(c1)[C@H]([C@H]1c3cc(C(=O)O)cc(O)c3C(=O)c3c(O[C@@H]4OC(CO)C(O)C(O)C4O)cccc31)c1cccc(O[C@@H]3OC(CO)C(O)C(O)C3O)c1C2=O (stereo not given in full),-10%,11µM*,.,7.9µM*
O=C(c1cccs1)N1CCN(Cc2ccccn2)CC1,15µM*,-5%,.,.
CCOCCCNCc1ccc(OCc2ccccc2C)c(OC)c1,6%,-10%,.,.
CCc1c(O)nc(SCC(=O)Nc2ccc(C)cc2)n(C2CCCCC2)c1=O,20µM*,3%,-20,-12%
O=S(=O)(c1ccc(NC(=S)N/N=C/c2ccc(O)c(O)c2)cc1)N1CCOCC1,.,13µM*,.,.
CCOC(=O)c1c(NC(=O)CCl)sc(CN(C)C)c1-c1ccccc1,7.1µM*,3%,.,.
CC1C=CCCOC1c1ccccc1 (stereo not given),-2%[13.5 µM],.,.,.
O=C(NCCCN1CCOCC1)C(=O)N/N=C/c1c(Cl)cccc1Cl,6%,1%,.,.
CCCC(=O)Nc1ccc(Oc2ccc(NC(=O)CCC)cc2)cc1,2%,5%,-100*,-9%
CN(C)/C=C1\C(=O)N(c2ccc(Cl)cc2)CS1(=O)=O,5%,7%,?,16µM*
SMILES,ALDH1A1 block,JMJD2E inh,PNC inhibitor,HPGD block
Cc1ccc(NC(=O)/C=C\C(=O)O)c([N+](=O)[O-])c1,13µM*,1%,-6,-7%
O=C(N/N=C/C1CC2C=CC1C2)c1ccccc1O (stereo not given),.,-21%,.,.
Nc1nnc(Cc2ccc(Cl)cc2)s1,?,7%,?,-8%
O=C(/C=C/Nc1ccc(Cc2ccc(N/C=C/C(=O)C(F)(F)F)cc2)cc1)C(F)(F)F,-4%,0%,-85*,-17%
C=CC1=C2C=C(C3CC3)N(CCN3CCOCC3)C=C2C(=O)C(C)(OC(=O)c2ccco2)C1=O (stereo not given),?,?,.,-2%
CCn1cc(C(=O)N2CCN(c3ccc(OC)cc3)CC2)c(=O)c2cc(S(=O)(=O)N3CCCCC3)ccc21,11µM*,-25%,.,.
CCCCn1c(SCC(=O)Nc2ccccc2C(F)(F)F)nc2ccsc2c1=O,28µM*,5%,?,-15%
CCOC(=O)c1c(C)c(C(=O)NCCOC)c(C)n1CC,0%,8%,9,8.9µM*
C[N+](C)(C)[C@H](Cc1c[nH]c(=S)[nH]1)C(=O)O,5%[13.5 µM],.,.,-5%

# Assay outcomes from PubChem.
